# In all, about 330,000 compounds went through this assay and about 5,800 (1.8%) were called active. Many of the other results were omitted from the sample, so actives are more common in it than they were. Values without a mark were called inactive.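 Rule for the calls: active = inhibition above about 50% at the single tested dose (limit read from the data); inactive = the rest.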
# Molecular target: Sentrin-specific protease 6 (Homo sapiens) (UniProt Q9GZR1)
# Test: inhibition of human SENP6 catalytic domain – biochemical, luminescence, uHTS, primary screen (AID 2599);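 note: plate controls were DMSO wells with enzyme for no effect and DMSO wells lacking enzyme for full effect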
# Conditions: Recombinant SENP6 catalytic domain, aminoluciferin luminescence; at 10 µM; stronger effect = higher value
# Sequence of Sentrin-specific protease 6 (Homo sapiens) (Q9GZR1 628-1112 limits assumed): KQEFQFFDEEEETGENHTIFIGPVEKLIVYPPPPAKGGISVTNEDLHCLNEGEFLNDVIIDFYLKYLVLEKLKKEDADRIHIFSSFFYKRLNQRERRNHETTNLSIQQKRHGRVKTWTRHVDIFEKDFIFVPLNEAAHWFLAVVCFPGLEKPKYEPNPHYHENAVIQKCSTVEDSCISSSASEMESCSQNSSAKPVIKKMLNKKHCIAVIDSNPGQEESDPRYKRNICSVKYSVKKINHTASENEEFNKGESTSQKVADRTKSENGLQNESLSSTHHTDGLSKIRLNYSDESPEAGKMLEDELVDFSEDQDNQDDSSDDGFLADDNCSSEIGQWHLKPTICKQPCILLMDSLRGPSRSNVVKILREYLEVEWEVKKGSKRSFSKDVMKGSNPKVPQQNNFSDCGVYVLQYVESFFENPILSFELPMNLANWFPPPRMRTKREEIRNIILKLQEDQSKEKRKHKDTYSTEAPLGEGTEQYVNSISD
row,SMILES,inhibition
1,CC1(C)C=C2[C@H]3CC[C@@H]4[C@@]5(C)CCC(=O)C(C)(C)[C@@H]5CC[C@@]4(C)[C@]3(C)CC[C@@]2(C(=O)O)CC1,12.4%
2,Brc1ccccc1C1Nc2cccc3cccc(c23)N1,51.7% (active)
3,O=C(Nc1ccccc1Cl)O/N=C(/c1ccccc1)c1ccccn1,5.09%
4,CCCCCCCCCOC1OC(CO)C(O)C(O)C1NC(C)=O (stereo not drawn),-4.5%
5,O=C(Nc1nnc(Cc2ccccc2)s1)c1cnccn1,-4.43%
6,CCN1C(=O)c2cccc3c(N)ccc1c23,80.3% (active)
7,CCNC(=S)N1CCN(S(=O)(=O)c2ccc(Cl)s2)CC1,-2.28%
8,O=[N+]([O-])c1ccc2nc(-c3ccccn3)[nH]c2c1,55.5% (active)
9,COc1ccc([N+](=O)[O-])cc1NC(=O)CCc1ccccc1,-1.66%
10,CCCc1nc2ccccc2c(=O)n1/N=C/c1ccc(O)c(O)c1,-27.3%
11,COc1ccccc1NC(=O)CCSc1nnc(-c2ccc(O)cc2)o1,-8.69%
12,Cc1ccc(-c2nc(-c3ccncc3)no2)c(C)c1,49.8%
13,COc1ccc(C(=O)OCC(=O)c2cc(C)n(CC3CCCO3)c2C)cc1[N+](=O)[O-] (stereo not drawn),-1.02%
14,CCCCc1cc(=O)oc2cc(C)cc(OCc3nn[nH]n3)c12,-1.99%
15,CCC1(CC)NC(=O)N(CC(=O)OCC(=O)c2cc(C)c(C)cc2C)C1=O,-10.6%
16,CSc1cccc(NC(=S)N(C(C)C)C(C)c2ccccn2)c1 (stereo not drawn),4.01%
17,Fc1ccc2nc(Nc3nc4c(s3)CCCC4)sc2c1,34.4%
18,CC(=O)N(c1ccc2oc(=O)sc2c1)S(=O)(=O)c1ccc(C)cc1,15.9%
19,O=C(c1cccc(F)c1)N1CCN(c2ccc([N+](=O)[O-])c3cccnc23)CC1,13.7%
20,CCOc1ccc(C(=O)Nc2cccc(-c3ccc4nncn4n3)c2)cc1,5.7%
21,CC(C)(C)C(=O)NCCCNc1ccc([N+](=O)[O-])cc1,-25.9%
22,Cc1ccc(C)c(S(=O)(=O)N2CCN(C(=O)Nc3ccccc3)CC2)c1,-12.7%
23,CC1(c2ccc(Cl)cc2)NC(=O)N(CC(=O)c2ccc3c(c2)OCO3)C1=O (stereo not drawn),-6.26%
24,Cc1ccc(N(C(=O)Cc2cccs2)C2C=CS(=O)(=O)C2)cc1Cl (stereo not drawn),-12.7%
25,Cc1cc(C(=O)Cn2cnc3cc([N+](=O)[O-])ccc3c2=O)c(C)n1CC1CCCO1 (stereo not drawn),-13.2%

row,SMILES,inhibition
1,COc1ccc(OC)c(C(=O)c2ccc(Cl)cc2)c1,6.03%
2,C1=C(CCNc2ncnc3c2cnn3-c2ccccc2)CCCC1,62.1% (active)
3,CNC(C)C#Cc1ccc2sc3cc(OC)c(OC)cc3c(=O)c2c1 (stereo not drawn),78.2% (active)
4,O=C(/C=C/c1ccc2c(c1)OCO2)NCc1cn2cc(Cl)ccc2n1,-4.65%
5,O=C(CN1CCCCC1)Nc1ccccc1C(=O)NC1CC1,-13.9%
6,Cc1ccnc(Nc2nc3ccccc3s2)n1,78.6% (active)
7,CC(NC(=O)Nc1cccc([N+](=O)[O-])c1)c1ccc2c(c1)OCO2 (stereo not drawn),-3.48%
8,O=C(Cc1ccc(S(=O)(=O)N2CCOCC2)s1)NCCC(c1ccccc1)c1ccccc1,-9.6%
9,O=C(CCNC(=O)c1ccc(Cl)cc1)NC1CCCc2ccccc21 (stereo not drawn),2%
10,O=C(NC1CC1)c1ccc(-c2ccccc2)cc1,-15.5%
11,CCNc1nc(SCCOc2ccccc2)nc(N(C)C)n1,-7.75%
12,CCOC(=O)[C@H]1[C@H]2COc3cc(OC)ccc3[C@@H]2N2C(=O)CN(Cc3ccc(Cl)cc3)C(=O)[C@@]12C,-7.07%
13,O=C(Nc1ccc2oc(-c3ccc4ccccc4c3)nc2c1)c1cccs1,-13.1%
14,c1ccc2[nH]c(-c3nc4ccccc4[nH]3)nc2c1,97.2% (active)
15,COc1cc(C(=O)NCc2ccc3c(c2)cc(C)n3C)cc(OC)c1OC,1.27%
16,CCOC(=O)c1sc(NC(=O)c2sc(C)nc2C)nc1C,15.3%
17,Nc1c(C(=O)OCC(=O)Nc2ccc(OC(F)F)cc2)[nH]c(=O)[nH]c1=O,4.9%
18,Clc1ccc2nc(CSc3ccccc3)cn2c1,72.1% (active)
19,Cc1c(Cl)c([N+](=O)[O-])nn1CC(=O)NCCCN1CCOCC1,-13.8%
20,Cc1noc(C)c1COc1ccc2ccc(=O)oc2c1,-9.61%
21,CSc1ccccc1NC(=O)c1cc(C2CC2)on1,52% (active)
22,O=C(Nc1ccccc1C(F)(F)F)c1cc(-c2ccc(O)cc2)on1,1.85%
23,O=Cc1ccc(Oc2cccc(C(F)(F)F)c2)nc1,7.02%
24,FC(F)(F)c1ccc(-n2cn[nH]c2=S)cc1,-14.6%
25,CC(C)(CNC(=O)c1ccc(Cl)c(S(=O)(=O)N2CCc3ccccc3C2)c1)N1CCOCC1,-0.183%

row,SMILES,inhibition
1,Cn1cccc1C(=O)NC(=O)COC(=O)Cc1coc2ccc3ccccc3c12,-4.09%
2,CCOC(=O)c1ccc(NC(=O)c2cc(=O)[nH]c3ccccc23)cc1,-1.31%
3,CCc1nc2sc3c(Cl)ncnc3c2c2c1CCCC2,-2.17%
4,Cc1cc(NC(=O)COc2ccccc2C#N)no1,4.16%
5,COc1ccc(-c2sc3ccccc3c2-c2ccc(OCCN3CCOCC3)cc2)cc1,-11.4%
6,O=C(CCNC(=O)c1ccccc1)Nc1nc2ccccc2s1,-6.27%
7,CCOC(=O)/C(C#N)=C/c1ccc(N2CCCCC2)cc1,52.8% (active)
8,COc1ccc(OCC(=O)Nc2nnc(-c3ccco3)s2)cc1,-16.6%
9,O=C(NC1CC1)C1CCCN(C(=O)NC2CCCCC2)C1 (stereo not drawn),-5.19%
10,Brc1ccc(-c2nnc(-c3ccccc3)o2)o1,67.5% (active)
11,O=c1c(-c2ccccc2Cl)c[nH]n1-c1ccccc1,5.63%
12,N#Cc1c(N2CCCCC2)nc(N)c2c(N)nc(SCC(=O)O)cc12,74.6% (active)
13,COc1ccc(CNC(=O)Cc2ccc(-c3ccccc3)cc2)cc1OC,-23.6%
14,CCc1ccc2oc(-c3ccc(N)cc3)nc2c1,96.1% (active)
15,CCSC1=NCCN1S(=O)(=O)c1ccc(F)cc1,-6.19%
16,Cc1cnc(C(=O)OCC(=O)N2CCc3ccccc32)cn1,0.963%
17,C=C(C)CSc1nc(N)c2c3c(sc2n1)CCC3,1.28%
18,CCOC(=O)c1cc2cc3ccccc3cc2oc1=O,13.2%
19,O=C1CC(c2ccccc2)=NN1c1ccc([N+](=O)[O-])cc1,75.3% (active)
20,COC(=O)c1sccc1NC(=O)CC1C(=O)NCCN1C(=O)Nc1ccc(F)cc1F (stereo not drawn),-25.4%
21,O=C(CSc1ccccn1)Nc1nc2c(ccc3ccccc32)s1,-10.2%
22,COCn1c(COc2ccccc2)nc2ccccc21,-7.24%
23,Cc1ccnc(NC(=O)CNC(=O)c2ccccc2)c1,6.25%
24,CCOc1cc2[nH]c(=S)n(CCCN3CCCC3=O)c(=O)c2cc1OCC,-8.53%
25,C/C(=N\Nc1nncc2ccccc12)c1ccc(Cl)c([N+](=O)[O-])c1,1.2%

row,SMILES,inhibition
1,CCOC(=O)c1sc(NC(=O)C2CSC3(C)CCC(=O)N23)nc1C (stereo not drawn),-17.8%
2,Cc1ccc(S(=O)(=O)N2CCN(C(=O)CN3C(=O)NC(C)(c4ccc(Cl)cc4)C3=O)CC2)c(C)c1 (stereo not drawn),-2.29%
3,Cc1cc(C)c(S(=O)(=O)Nc2c(C)n(C)n(-c3ccccc3)c2=O)cc1[N+](=O)[O-],-1.02%
4,COCc1nnc(NC(=O)c2ccc3c(c2)OCO3)s1,13.6%
5,Cc1ccc(NS(=O)(=O)c2cccs2)cc1S(=O)(=O)N1CCCCCC1,-3.66%
6,COc1ccccc1N1CCN(S(=O)(=O)CCNC(=O)c2ccc(OC(C)C)cc2)CC1,-8.31%
7,O=C(NNc1cc(Cl)cc(Cl)c1)c1c(F)cccc1Cl,-9.66%
8,COc1cc(N=Cc2c(O)c3ccccc3oc2=O)c(OC)cc1Cl,-7.87%
9,Cc1ccc(Nc2ncnc3c2cnn3C)c(C)c1,14.7%
10,CCn1c(=S)sc2c(=O)n(CC(=O)Nc3cccc(Br)c3)c(C)nc21,3.55%
11,COc1cc(NC(=O)COC(=O)c2ccc([N+](=O)[O-])s2)cc(OC)c1OC,68.2% (active)
12,CC(=O)Nc1cccc(-c2nc3ccccc3s2)c1C,-16.1%
13,CCOC(=O)CSC1=N/C(=C/c2ccc(-n3cncn3)cc2)C(=O)N1C(C)=O,4.91%
14,O=C(N/N=C\c1cccnc1)c1cc(-c2ccccc2)nc2c(Cl)cccc12,-10.9%
15,CN1C(=O)c2cccc3c(N)ccc(c23)C1=O,-16.2%
16,N=c1oc2ccccc2cc1C(=O)N/N=C/c1ccccc1,89.2% (active)
17,Cc1cc(NC(=O)OC(C)C)ccc1-c1ccc(NC(=O)OC(C)C)cc1C,-24.2%
18,Cn1c(=O)c(=O)n(C)c2cc(S(=O)(=O)NCCN3CCN(c4ccccc4F)CC3)ccc21,-19.5%
19,O=C(Cc1nc2ccccc2[nH]c1=O)c1ccc(Cl)cc1,50.3% (active)
20,CCC(CO)Oc1cc(NCc2ccccc2)c2ncn(C3CCCC3)c2c1 (stereo not drawn),1.75%
21,Clc1ccc(C2=CSC3=Nc4cccc5cccc(c45)N23)cc1,82.2% (active)
22,Nc1ccc(N=Nc2ccccc2Cl)c(N)n1,81.2% (active)
23,CC(C)(C)Oc1ccccc1Nc1nc(NCCO)nc(N2CCCC2)n1,-11%

# Reference: PubChem BioAssay AID2599 (Sanford-Burnham Center for Chemical Genomics, 2010)
